A selection: hits, their analogues and other compounds. The true share with any hit is near 4.3%.
MCF10A rerep = A quantitative high throughput screen for small molecules that induce DNA re-replication in MCF 10a normal breast cells; MCF 10A DNA re-replication, Hoechst nuclear intensity, 48 h; Potency, µM (highest dose often 46.1 µM), for inactives: at the highest dose activity, positive = re-replication, hits mostly activators; 2.9% of 350,000 active; also: potency is read from the fitted curve at half-maximal effect; % of control where 0% means no effect; nearly all actives have a fitted effect of over 50% in size
SW480 rerep = A quantitative high throughput screen for small molecules that induce DNA re-replication in SW480 colon adenocarcinoma cells. SW480 DNA re-replication, Hoechst DNA content imaging, 48 h. Potency, µM (series often up to 46.1 µM), inactives show top-dose re-replication activation, most hits filed as activators. 1.8% of 340,000 active. AID 624297, 2012; also: potency is read from the fitted curve at half-maximal effect; % of control where 0% means no effect; nearly all actives have a fitted effect of over 55% in size
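250 cells/well; 23 nL cpd via pin tool; 48 hr, 37 C, 5% CO2; Hoechst 40 min; imager read of total nuclear intensity, ex 405/em 500-530 nm.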
uPA surface inh = qHTS for Inhibitors of Cell Surface uPA Generation; cell surface uPA generation assay, qHTS; Potency, µM (doses to about 38.3 µM), without a hit: at the top dose activity change, negative = inhibition, hits mostly inhibitors; 0.31% of 330,000 active; active = well fitted inhibition curve with a large enough effect; inconclusive = small, poorly fitted or top-dose-only effect; inactive = no such curve, though single readings can be large or run the other way; tested in mouse RAW 264.7 cells; also: potency is read from the fitted curve at half-maximal effect; % is scaled to controls: 0 for no effect and ±100 for the full control effect; nearly all actives have a fitted effect of over 55% in size
Giardia kill = Small Molecules that selectively kill Giardia lamblia: qHTS. Giardia lamblia trophozoite viability. activity change, % at 7.66 µM, hits read low. 0.15% of 340,000 active. AID 540267, 2011; in the data active = activity change below about -80%; inconclusive = between about -30% and that limit;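 also: parasites exposed to compound for two days anaerobically before the ATP read; % is scaled to controls: 0 for no effect and ±100 for the full control effect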
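Media and compound were dispensed first, then trophozoites at 100 cells/well; plates sat 48 hrs at 37 deg C without oxygen before ATP luminescence reagent was added and read after 15-30 min at room temperature.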
Active calls of the source: *; u = inconclusive; x = not tested or not shown; [ ] = dose if it differs, or a comment. Unless noted, calls follow the shape of the dose curve; as a rule, active = well fitted activation curve with a large enough effect; inconclusive = small, poorly fitted or top-dose-only effect; inactive = no such curve, though single readings can be large or run the other way.

SMILES	MCF10A rerep	SW480 rerep	uPA surface inh	Giardia kill
COc1ccc(CCNC(=O)c2cc(S(=O)(=O)N3CCCCC3)ccc2Cl)cc1	u	18.4µM*	-1.8%	3.6
Cc1ccc(/C=N/NC(=O)c2ccc3c(c2)OCCO3)s1	u	16.4µM*	-4.4%	-8.9
O=[N+]([O-])c1ccc2c(c1N1CCCCC1)=NC1(CCCCC1)[N+]=2[O-]	u	u	0.5%	14.5
CC(=O)NC(c1ccco1)c1ccc2cccnc2c1O (stereo unspecified)	u	3.26µM*	-14.2%	-4.3
COc1ccc(-c2csc(NC(=O)CSc3nnc(Nc4ccccc4C)s3)n2)cc1	u	5.8µM*	2.5%	2.8
COc1ccc(OC)c2sc(NC(=O)CCS(=O)(=O)c3ccccc3)nc12	20.6µM*	3.7%	7.08µM*	26.1
CCc1ccc2oc(C(=O)N3CCN(c4ccccc4OC)CC3)cc(=O)c2c1	11.6µM*	u	-14.9%	5.6
N#C/C(=C/c1ccc([N+](=O)[O-])cc1)C(N)=O	0.8%	0.4%	-4.5%	-4.5
Cc1ccc2c(c1)C(=O)C(=O)N2CC(=O)OC(C)C	u	u	-7.8%	-10.0
OCCNCCCCSc1ccc(Cl)cc1	-4.9%	2.7%	8.91µM*	-7.6
Cc1ccc2c(n1)sc1c(-c3ccccc3)c(C#N)c(N)nc12	5.01µM*	7.31µM*	-3.8%	-0.6
Cc1ccc(-c2nnc(SCC(=O)NC3CCS(=O)(=O)C3)nc2-c2ccc(C)cc2)cc1 (stereo unspecified)	-1.1%	1.5%	-8.8%	-12.5
N#Cc1ccc(/C=C/C(=O)c2ccccc2)cc1	20.6µM*	-0.1%	4.8%	-18.7
O=C(CNC(=O)c1cccc(F)c1)N/N=C/c1cc(Br)ccc1OC(=O)/C=C/c1ccco1	10.0%	5.17µM*	u	-8.1
COc1ccc(OC)c(-c2nnc3n2N=C(c2ccc(OC)c(OCC4CC4)c2)CS3)c1	u	2.31µM*	u	39.7
Cc1cccc(N2CCN(S(=O)(=O)c3ccc(-c4ccc(=O)[nH]n4)o3)CC2)c1C	20.6µM*	u	4.0%	4.8
O=C(COC(=O)c1ccc2c(=O)n3c(nc2c1)CCC3)Nc1ccc(OC(F)F)cc1	19.2%	-24.7%	0.0%	-7.8
COc1ccc(Nc2ccc3c(c2)=NC2(CCCCC2)[N+]=3[O-])cc1	13µM*	3.98µM*	-12.0%	1.1
CN(C)CCNc1nc2sc3c(c2c(=O)n1CCc1ccccc1)CCCCC3	u	18.4µM*	u	-18.0
CCOC(=O)C(=NC(C)C)NNc1cc(Cl)ccc1Cl	16.4µM*	-8.8%	21.7%	4.5
COc1ccc(S(=O)(=O)N2CCN(C(=O)c3ccc(C)o3)CC2)cc1	13.9%	0.6%	-9.2%	6.8
Cc1ccc(S(=O)(=O)Oc2ccc(/C=C(/NC(=O)c3ccccc3)C(=O)NCC(=O)O)cc2)cc1	-3.2%	6.51µM*	-2.8%	31.5
COc1ccc(CN2CCC3C=CCC(C(=O)O)C3C2=O)cc1OC (stereo unspecified)	x	x	x	-15.8
O=C(Nc1cccc(NC(=O)c2cc([N+](=O)[O-])ccc2Cl)n1)c1cc([N+](=O)[O-])ccc1Cl	6.51µM*	u	8.91µM*	-25.6
COC(=O)[C@H](Cc1ccccc1)NC(=O)N1CCN(c2ccccc2)CC1	3.1%	0.3%[9.22 µM]	-4.1%	14.6
SMILES	MCF10A rerep	SW480 rerep	uPA surface inh	Giardia kill
CCn1c(/C=C/c2cc(Br)ccc2O)nc2ccccc2c1=O	16.4µM*	u	u	-1.9
NC1=NC2(CCCCC2)N=C(Nc2ccc(F)cc2F)N1	9.2%	-6.9%	1.4%	12.5
O=C(NN=Cc1ccc(F)cc1)C1CC1	5.5%	-6.8%	3.0%	-26.6
CCO[C@@H]1OC(C(=O)NCc2nc3ccccc3[nH]2)=C[C@H](C(C)(C)C)[C@H]1CCCO	4.11µM*	u	u	-15.2
CCCOc1ccccc1NC(=O)/C=C/C(N)=O	4.47µM*	12.6µM*	x	-12.7
CC1=C(/C=C/C(C)=C/C=C/C(C)=C/C(=O)Oc2c(C)c(C)c3c(c2C)CC[C@@](C)(CCC[C@H](C)CCC[C@H](C)CCCC(C)C)O3)C(C)(C)CCC1	13.6%	5.7%	x	x
O=C(Nc1ccc2c(c1)CCC2)c1cnn2c1NC(=C1CC1)C=C2C(F)F	x	x	x	9.4
CCCCCC(=O)N1c2ccccc2C(C)(c2ccccc2)CC1(C)C (stereo unspecified)	x	x	x	-4.9
N=c1c(S(=O)(=O)c2ccccc2)cc2c(=O)n3ccccc3nc2n1CCCN1CCOCC1	-11.2%	u	-3.8%	-7.6
FC(F)(F)c1ccc(/C=N/N2CCN(Cc3cccc4ccccc34)CC2)cc1	7.3%	-4.2%	0.3%	16.3
CC(C)CCCC(C)NC(C)C (stereo unspecified)	-7.9%	0.9%	x	x
Cc1cccc2cc(C#N)c(N3CCC(O)CC3)nc12	u	u	3.2%	-10.1
CC(C)(C)OC(=O)N1CCC(C(=O)NCC2CCCO2)CC1 (stereo unspecified)	u	5.0%[9.22 µM]	-5.0%	4.2
N#Cc1c(N2CCCCC2)nc(N)c2c(N)nc3c(c12)CC(c1ccccc1)O3 (stereo unspecified)	u	-7.2%[9.22 µM]	0.1%	17.4
N#CC1=C2SCC(O)(c3ccccc3)N2C(=O)CC1c1cccs1 (stereo unspecified)	1.3µM*	7.31µM*	x	-3.5
CCO[C@@H]1OC(C(=O)NCc2nc3ccccc3[nH]2)=C[C@H](C2CC2)[C@H]1CCCO	u	u	4.47µM*	-2.9
NC(CCC(=O)N[C@@H](CS)C(=O)NCC(=O)O)C(=O)O (stereo partly specified)	-0.7%	18.2%	x	x
CCC(=O)NC(c1ccc(Cl)cc1Cl)c1ccc2cccnc2c1O (stereo unspecified)	u	0.517µM*	-7.6%	17.8
Cc1ccc(C)c(NC(=O)CSc2nc(N)c(NC(=O)c3cccs3)c(=O)[nH]2)c1	0.6%	-8.8%	-0.8%	-13.8
Cc1ccc(NC(=O)C(=O)NN=C2CCCC2)cc1C	-42.1%	1.8%	0.7%	-11.0
Cc1sc(NC(=O)c2ccco2)c(CN2CCN(Cc3ccccc3)CC2)c1C	23.1µM*	u	22.5%	25.9
CN=c1scc(C)n1/N=C/c1ccc(O)c(O)c1O	u	20.9%	-5.9%	u
CC(=O)C1=C(C)NC(SCC(=O)c2cc(Cl)ccc2Cl)=C(C#N)C1c1ccco1 (stereo unspecified)	u	u	-19.9%	5.7
O=C(Nc1ccc(S(=O)(=O)N2CCOCC2)cc1)c1ccc([N+](=O)[O-])cc1Cl	u	u	u	0.5
O=C(N/N=C/c1cc([N+](=O)[O-])ccc1O)c1cccc(N2CCCC2=O)c1	22.0%	9.2µM*	-7.7%	47.9
COc1ccc(N/N=C(\C#N)C(N)=O)cc1	-3.1%	-7.0%	2.3%	0.6
Cc1ccc2c(CN(C)Cc3cccc(F)c3)cc(=O)oc2c1	u	u	-17.2%	-14.7
CCn1c(=N)n(CC(=O)c2ccc(Cl)c(Cl)c2)c2ccccc21	25.9µM*	u	0.4%	-20.3
C=CCOc1c(/C=N\NC(N)=O)cccc1OC	12.0%	u	4.5%	13.9
CCOC(=O)c1ccc(N2C(=O)C(CC(=O)NC)N(CCc3ccc(OC)c(OC)c3)C2=S)cc1 (stereo unspecified)	20.6µM*	6.7%[1.84 µM]	-7.5%	0.6
